Compounds with a hit are over-represented: about 4.8% of the library has one in this group of screens.
ATXN2 expr inh: ATXN2 expression inhibition | Potency, µM (top dose mostly 57 µM), usual class: inhibitors | AID 1745845 | 360,000 compounds, 0.72% hits | HEK-293 ATXN2-luciferase reporter, luminescence, 24 h; note: nearly all actives have a fitted effect of over 55% in size
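ATXN2-luciferase reporter cells (luciferase flanked by upstream and downstream ATXN2 gene portions) were treated 24 h at 37 °C with compounds at up to 57 uM. SteadyGlo luminescence gave expression; GF-AFC fluorescence gave viability.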
S2 tox: viability counter-screen for ATXN expression inhibitors. Potency, µM (titrated, usually from 56.7 µM), most hits filed as cytotoxic. S2 cells (HEK-293 line with an ATXN2-luciferase reporter) viability, CellTiter-Fluor protease fluorescence, 24 h. 400,000 compounds, 0.49% hits; note: nearly all actives have a fitted effect of over 40% in size
DRD3 antagonist: D3 dopamine receptor (human) antagonism; P35462; D3R cells, DiscoveRx beta-arrestin luminescence, antagonist mode; hits give low values; max response, negative = inhibition, %; 360,000 compounds, 2.5% hits; AID 652054; in the data active = max response below about -50%; inconclusive = no clear call, values can overlap the other calls
Target sequence (P35462 whole entry, looked up): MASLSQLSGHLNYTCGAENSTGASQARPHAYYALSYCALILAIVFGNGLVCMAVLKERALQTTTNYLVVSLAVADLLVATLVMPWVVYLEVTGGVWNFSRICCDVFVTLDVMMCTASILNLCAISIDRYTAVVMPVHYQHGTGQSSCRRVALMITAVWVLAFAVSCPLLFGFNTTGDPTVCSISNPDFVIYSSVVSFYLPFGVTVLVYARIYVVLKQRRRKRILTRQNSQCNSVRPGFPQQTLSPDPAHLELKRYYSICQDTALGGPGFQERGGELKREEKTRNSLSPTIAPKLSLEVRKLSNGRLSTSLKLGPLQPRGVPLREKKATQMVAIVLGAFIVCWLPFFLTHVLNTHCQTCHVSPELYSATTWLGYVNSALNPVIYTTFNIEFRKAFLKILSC
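Cells plated overnight at 1500 cells/well, then exposed to library compounds with dopamine controls for 90 minutes at 37 degrees C. DiscoveRx reagent added for 30–60 minutes at room temperature; luminescence read, quantitative HTS format.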
HepG2 tox: kills HepG2 cells in TGF-b inhibitor counter-screen. HepG2 CAGA-GFP viability, ATP luminescence, 18 h. Potency, µM (doses to about 46.1 µM), hits mostly cytotoxic. 410,000 compounds, 0.76% hits. AID 588856
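HepG2 CAGA-GFP cells (1000/well, DMEM with 1% FBS) received compound, then TGF-beta at 500 pg/mL final, and were incubated 18 hours at 37 degrees C. Viability was read by CellTiter-Glo luminescence. Media-only wells were set as complete cell-killing and DMSO as no toxicity.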
TGFb SMAD3 inh: blocks TGF-b signaling. AID 588855. 410,000 compounds, 1.2% hits. HepG2 CAGA-GFP TGF-b/SMAD3 reporter, GFP fluorescence, 18 h; TGF-beta stimulated, 500 pg/mL final. Potency, µM (doses to about 46.1 µM), actives largely listed as inhibitors; note: nearly all actives have a fitted effect of over 65% in size
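TGF-beta reporter screen: HEPG2 CAGA-GFP, 1% FBS, 500 pg/mL TGF-beta final, 18 h; per-cell GFP summed per well; curves fitted and categorized by class.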
DRD3 agonist: D3 dopamine receptor (human) agonism | AID 652048 | D3R DiscoveRx beta-arrestin cells, luminescence, 90 min | max activation, % | P35462 | 410,000 compounds, 0.58% hits; in the data active = max activation above about 30%
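Agonist mode: compounds and dopamine controls were applied to plated cells for 90 min at 37 degrees C after an overnight attachment at 1500 cells/well. Luminescent read-out followed 30 - 60 minutes at room temperature with DiscoveRx detection reagent.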
Hits are given with their value; n = inactive; u = inconclusive; x = no result given; ! = not active in a repeat. Unless noted, calls come from the whole dose curve; as a rule, active = well fitted curve in the direction sought with a large enough effect; inconclusive = small, poorly fitted or top-dose-only effect, or another doubt; inactive = no such curve, though single readings can be large; an effect the other way counts as inactive or inconclusive.

SMILES	ATXN2 expr inh	S2 tox	DRD3 antagonist	HepG2 tox	TGFb SMAD3 inh	DRD3 agonist
COc1ccc(Cl)cc1NC(=O)CSc1cn(CC(=O)N2CCCCCC2)c2ccccc12	x	x	x	n	u	n
Cc1cc(-c2ccccc2)nc(N/N=C/c2ccc(O)cc2)n1	n	n	n	n	n	n
CCn1c(=O)c2cc(C(=O)NCCCN(C)Cc3ccccc3)sc2c2ccccc21	u	32µM	x	n	u	n
CCCOc1ccccc1C(=O)N1CCCCC1CCN1CCCCC1 (stereo not given)	x	x	x	n	n	49
Cc1cc(C)cc(N2CC(c3nc4ccccc4n3C)CC2=O)c1 (stereo not given)	n	n	-54	n	n	n
CN1CCN(C(=S)c2cn(Cc3ccc(Br)cc3)c3ccccc23)CC1	x	n	-87.7	n	u	n
CCn1c(-c2ccccc2F)nc2cc(NC(C)=O)cc(C(=O)N3CCC[C@H]3C(=O)OC)c21	x	n	x	x	x	x
CC1CN(CCCCOc2ccc(C(C)C)cc2)CC(C)O1 (stereo not given)	n	n	-63	n	n	n
CS(=O)(=O)CC[C@@H](C(=O)NCCc1ccccc1)N1Cc2ccccc2C1=O	n	n	x	n	n	n
Cc1ccccc1Cc1c(C)nc2c(C(=O)N3CCN(Cc4ccc5c(c4)OCO5)CC3)cnn2c1C	n	n	-60.4	n	n	n
Cc1ccc(S(=O)(=O)N2C[C@H]3N(C(=O)OC(C)C)N(C(=O)OC(C)C)C[C@H](OC(=O)NCC4CCCCC4)[C@@]3(O)C2)cc1	n	32µM	n	n	u	n
CN(c1ccccc1C(=O)Nc1cccc(Cl)c1Cl)S(C)(=O)=O	n	n	-57	n	n	n
c1ccc2c(-c3c[nH]c4ccccc34)c3ccccc3nc2c1	u	n	-53	n	u	n
O=C(c1ccc(F)cc1)N1CCC(C(=O)N(Cc2ccccc2)c2ccccc2)CC1	x	n	n	n	n	n
CCCCN(CC)CCNC(=O)C1CCN(c2nnc(C)c3c(C)n(-c4ccc(C)cc4)nc23)CC1	x	x	x	n	n	n
Cc1cc(N/N=C/c2ccc(O)cc2)c2cccc(C)c2n1	x	u	-72.4	17.8µM	u	n
CN(CCOc1cccc2ccccc12)Cc1ccccc1	n	n	-76	n	n	n
COCc1c(C(=O)NC2CCCC2)cnn1-c1nccc(-c2ccco2)n1	x	n	x	x	x	x
CCOC(=O)c1c(C)n(-c2ccc(C)cc2)c2c(C(C(C)=O)C(=O)O)c(Br)c(O)c(O)c12 (stereo not given)	n	n	n	n	u	n
Cc1ccc(C(C)CCN2CCOc3ccc(CN4CCOCC4)cc3C2)o1 (stereo not given)	x	n	x	x	x	x
COc1ccccc1CNC(=O)CCCCn1c(=O)c2ccccc2n(CC(=O)Nc2cccc(Cl)c2)c1=O	n	u	x	n	n	n
C/C(=N\Nc1ccc(S(=O)(=O)Nc2ccc(Cl)cc2)cc1[N+](=O)[O-])c1ccc(N2CCOCC2)cc1	n	u	u	n	n	n
O=C(Nc1ccc(S(=O)(=O)Nc2nccs2)cc1)c1cc(-c2ccccc2Cl)nc2ccccc12	n	n	-85.2	n	u	n
Cc1cccc(Nc2nnc(SC/C(O)=C(\C#N)c3nc4ccccc4[nH]3)s2)c1C	n	n	n	n	u	33
CC1(C)CC(C(=O)N2CCOc3ccc(CN4CCN(Cc5ccccn5)CC4)cc3C2)CCO1 (stereo not given)	x	n	x	x	x	x
SMILES	ATXN2 expr inh	S2 tox	DRD3 antagonist	HepG2 tox	TGFb SMAD3 inh	DRD3 agonist
COc1ccc(CCNC/C=C/c2ccccc2)cc1	n	n	-59	n	n	n
CCCCOc1ccc(S(=O)(=O)N2CCN(c3ccccc3OCC)CC2)cc1	n	n	x	n	n	n
CCOc1ccc(C2NC(=O)Cc3cc(OC)c(OC)cc32)cc1 (stereo not given)	n	n	n	n	n	n
O=C(Nc1ccc(C(F)(F)F)cc1)c1cc(S(=O)(=O)NC2CCCCCC2)ccc1F	32µM	x	x	11µM	u	n
CC(=O)Nc1cc(-c2ccccc2F)cn2c(-c3ccccc3)cnc12	n	u	n	n	n	n
Cc1ccc(C(O)c2ncc(-c3cccc(C(F)(F)F)c3)[nH]2)cc1 (stereo not given)	n	u	n	n	u	n
OC(COC(c1ccc(Cl)cc1)c1ccc(Cl)cc1)CN1CCN(c2ccccn2)CC1 (stereo not given)	u	n	u	14µM	u	n
COc1ccc(Nc2nnc(-c3ccc(C)c(S(=O)(=O)N4CCOCC4)c3)c3ccccc23)cc1	n	n	x	n	u	n
COc1cccc(NC(=O)c2ccc(NCCCN3CCC(C)CC3)c([N+](=O)[O-])c2)c1	n	u	-53.6	n	n	n
CC(C)(C)c1ccc(C(=O)Nc2ccc(CC(=O)O)cc2)o1	0.398µM	n	n	n	n	n
c1cc2cc(-c3c(-c4ccc5c(c4)OCO5)noc3-c3ccsc3)ccc2[nH]1	n	n	n	n	u	n
Cc1[nH]nc(SCC(=O)N2CCCC2)c1[N+](=O)[O-]	x	n	n	n	n	n
CCOc1ccc(CCNC(=O)c2cn(CC)c3ccc(S(=O)(=O)N4CCCCCC4)cc3c2=O)cc1OCC	n	n	x	n	n	n
COc1ccc(Br)c2c1-c1nc(NC(=O)c3cccc(C)c3)sc1C2	x	x	x	n	u	n
CCc1ccc(/C=C(/C#N)c2nc(-c3ccc(C)cc3)cs2)cc1	n	x	x	n	n	n
Cn1c(SCC2CCCO2)nnc1C1CCN(Cc2ccco2)CC1 (stereo not given)	x	n	x	x	x	x
O=C(CCCN1CCC(O)(c2cccc(C(F)(F)F)c2)CC1)c1ccc(F)cc1	n	n	-61	n	n	n
O=C(NC1CCN(Cc2ccccc2)CC1)c1c(Cl)cccc1Cl	n	n	n	n	n	n
CC(=O)c1c(N2CCN(c3ccccc3)CC2)nc(=S)n(-c2ccccc2)c1C	n	n	-53.5	n	n	n
Cc1ncc2c(c1CNC(=O)c1ccc3c(c1)OCO3)CCN(C(=O)c1scc3c1CCCC3)C2	x	n	x	x	x	x
C/C=C(/CC[C@@H](C)[C@H]1CC[C@H]2C3=CC[C@H]4[C@H](C)[C@@H](O)CC[C@]4(C)[C@H]3CC[C@]12C)C(C)C	x	n	x	x	x	n
C[C@]12CCC(=O)C[C@@H]1CC[C@@H]1[C@@H]2CC[C@]2(C)C=CC[C@@H]12	n	n	n	n	n	35.2!
Cc1cc(C)c(C2C(C#N)=C(N)Oc3n[nH]c(C)c32)cc1CN1CCCC1 (stereo not given)	n	n	-112	n	n	n
CC12CCC(=O)C=C1CCC1C2CCC2(C)C(c3csc(N)n3)CCC12 (stereo not given)	u	u	n	n	12.6µM	n
CSc1ccc(CN2CCC(C)(Oc3ccc(-n4ccnc4)cc3)C2)cc1 (stereo not given)	u	n	-97	n	n	n
CSCc1cc(N(C)c2ccccc2)nc(-c2ccccn2)n1	x	u	-75.4	n	n	n
CCOc1ccc(C(c2c(O)cc(C)n(Cc3ccco3)c2=O)N2CCCCC2)cc1 (stereo not given)	x	x	x	n	n	n

Bioassay records from PubChem.
